This note sets out measurements from PubChem BioAssay (Tox21).

Experiment [1] can be described thus: Nuclear factor erythroid 2-related factor 2/antioxidant responsive element (Nrf2/ARE) small molecule agonists: qHTS cell viability counter screen in human keratinocytes (AID 1919968; active means well fitted curve in the direction sought with a large enough effect in the repeat runs; an effect the other way counts as inactive or inconclusive; further: nearly all actives have a fitted effect of over 55% in size). An outline of the steps:
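After a 5 h attachment period, ARE-reporter keratinocytes were dosed with compounds in DMSO and then cultured 23 h at 37 C. Cell viability came from CellTiter-Fluor signal read after a further 1 h.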
(Quantitative high-throughput screening tests each substance at several concentrations.)

Experiment [2] concerns the target Gonadotropin-releasing hormone receptor (Homo sapiens) (UniProt P30968). Put plainly: Human gonadotropin-releasing hormone receptor (GnRHR) small molecule agonists, calcium flux assay in GnRHR-HEK293 cells (AID 1920063). Further: nearly all actives have a fitted effect of over 35% in size. In short, it runs like this:
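We seeded human GnRHR-expressing HEK293 cells for 18 hours, loaded them with calcium dye for an hour at 37 C, added test compounds, and recorded fluorescence intensity kinetically for three minutes.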

Experiment [3] can be described thus: G protein-coupled receptor (GPCR) small molecule agonists, calcium flux assay: HEK293 wild type cell line counter screen (AID 1920065). An outline of the steps:
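Calcium-sensitive dye, loaded 1 h at 37 C into cells cultured 18 h, reports compound-evoked calcium release as fluorescence (Ex/Em 480/540), measured over 3 min. Agonist mode; 15-point titrations, triplicate.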
On the technique in general: A change in cytosolic calcium serves as a functional read-out for many receptors and channels.

A short description of experiment [4]: p53 small molecule agonists, cell-based qHTS assay with human liver microsomes (AID 1963577). In short, it runs like this: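 p53RE-bla cells, 4,000/well, compound added after 5 h, with human liver microsomes 0.5 mg/mL and NADPH 0.5 mg/mL final; 16 h at 37 C, then LiveBLAzer 2 h RT, fluorescence.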
Experiment [5] in a line: p53 small molecule agonists, cell-based qHTS assay with rat liver microsomes (AID 1963578). An outline of the steps: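 p53RE-bla cells, 4,000/well, pre-incubated 5 h, then given compounds plus rat liver microsomes (0.5 mg/mL final) and NADPH (0.5 mg/mL final). Incubation 16 h at 37 C; beta-lactamase reporter read by LiveBLAzer fluorescence after 2 h at room temperature.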

A short description of experiment [6]: p53 small molecule agonists, cell-based qHTS assay with rat liver microsomes: qHTS cell viability counter screen (AID 1963580). Further: nearly all actives have a fitted effect of over 45% in size. In short, it runs like this: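 Viability is assessed in parallel with the p53 reporter read: HCT-116 p53RE-bla cells receive compounds plus rat microsomes and NADPH (0.5 mg/mL final apiece), incubate 16 h at 37 C, and then CellTiter-Glo luminescence is recorded.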

Experiment [7] can be described thus: p53 small molecule agonists, cell-based qHTS assay (AID 1963582; active means well fitted activation curve with a large enough effect in the signal ratio in the repeat runs, not every such curve was filed as active; the % refers to the signal ratio). An outline of the steps: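 In this cell-based concentration-response screen, a p53 response element drives beta-lactamase; cells received DMSO-borne compounds after 5 h culture and were incubated a further 16 h before FRET substrate development.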
Experiment [8] has as its target 5-hydroxytryptamine receptor 2A (Homo sapiens) (UniProt P28223). Put plainly: 5-hydroxytryptamine receptor 2A (HTR2A) small molecule antagonists, cell-based qHTS assay (AID 1963586). Further: nearly all actives have a fitted effect of over 45% in size. Further: potency means the concentration at half of the fitted maximal effect. An outline of the steps:
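Antagonist-mode intracellular calcium assay: DOI (4 nM) added after 5 min compound pre-incubation at room temperature to dye-loaded HTR2A-CHO cells. Fluorescence followed for 3 min, sampled every second.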

Experiment [9] deals with Muscarinic acetylcholine receptor M1 (Homo sapiens) (UniProt P11229). As to the kind of experiment: Cholinergic receptor muscarinic 1 (CHRM1) small molecule antagonists, cell-based qHTS assay (AID 1963588). Further: nearly all actives have a fitted effect of over 40% in size. An outline of the steps:
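CHRM1-CHO calcium-flux assay, antagonist mode. Cells were seeded 18 h, dye-loaded 1 h at 37 C and given compound for 5 min at RT, then acetylcholine was added at 50nM. FDSS fluorescence was read 3 min; 15 concentrations, three runs.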

Experiment [10] has the same target. Put plainly: Cholinergic receptor muscarinic 1 (CHRM1) small molecule agonists, cell-based qHTS assay (AID 1963589). Further: nearly all actives have a fitted effect of over 35% in size. An outline of the steps: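 Measures agonist-induced intracellular calcium rise. Stable human CHRM1 CHO line, 1 h dye load at 37 C, compounds from DMSO, kinetic fluorescence read.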
A short description of experiment [11]: cAMP Responsive Elements (CRE) small molecule agonists, cell-based qHTS assay (AID 1963590). An outline of the steps:
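A CRE-responsive beta-lactamase reporter in HEK 293T cells was used. Treatment ran 3 h at 37 C; detection used LiveBLAzer B/G FRET substrate for 2 h at room temperature.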

A short description of experiment [12]: cAMP Responsive Elements (CRE) small molecule antagonists, cell-based qHTS assay (AID 1963591; active means well fitted inhibition curve with a large enough effect in the signal ratio in the repeat runs, not every such curve was filed as active; the % refers to the signal ratio). An outline of the steps:
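HEK293T cells carrying a CRE-driven beta-lactamase reporter receive compound and NKH477 (0.25 uM final) for 3 h. Fluorescence from LiveBLAzer B/G FRET substrate is read after 2 h at room temperature.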

The target of experiment [13] is Beta-2 adrenergic receptor (Homo sapiens) (UniProt P07550). Put plainly: Adrenergic beta2 receptor (ADRB2) small molecule antagonists, cell-based qHTS assay (AID 1963592). Further: series mostly up to about 92 µM; nearly all actives have a fitted effect of over 50% in size. An outline of the steps:
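Cells (CHO, stable ADRB2 overexpression) incubated 18-20hr at 37C; compounds added from DMSO; agonist mix (1nM isoproterenol, 100uM IBMX, 25uM Ro-20-1724) added; 0.5hr RT; d2-cAMP and anti-cAMP-cryptate added; 1hr RT; 665/615 nm read.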

Experiment [14] deals with D(2) dopamine receptor (Homo sapiens) (UniProt P14416). As to the kind of experiment: Dopamine D2 receptor (DRD2) small molecule agonists, cell-based qHTS assay (AID 1963594). Further: nearly all actives have a fitted effect of over 35% in size. Further: potency means the concentration at half of the fitted maximal effect. An outline of the steps:
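HEK293 cells stably expressing human DRD2, pre-treated with PDE inhibitor Ro20-1724 (0.1 mM final) and compound 10 min at room temperature, then stimulated with NKH477 (200nM […]) for 30 min. cAMP read by HTRF (665/620 nm).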

For experiment [15] the target is unchanged. As to the kind of experiment: Dopamine D2 receptor (DRD2) small molecule antagonists, cell-based qHTS assay (AID 1963595; active means well fitted inhibition curve with a large enough effect in the signal ratio in the repeat runs, with a control signal flat; the % refers to the signal ratio; further: potency means the concentration at half of the fitted maximal effect). An outline of the steps: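 Antagonism was scored as restored cAMP in HEK293-DRD2 cells. These cells were stimulated with 200 nM NKH477 and 12 nM quinpirole for 30 min at room temperature, in the presence of 0.1 mM Ro20-1724.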
A short description of experiment [16]: p53 small molecule agonists, cell-based qHTS assay with human liver microsomes: qHTS cell viability counter screen (AID 1963579). Further: nearly all actives have a fitted effect of over 45% in size. In short, it runs like this: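 p53RE-bla cells, 4,000/well, dosed 5 hours after plating, with human liver microsomes (0.5 mg/mL final) plus NADPH (0.5 mg/mL final), 16 hours at 37 C. Viability read as CellTiter-Glo luminescence after 30 min at room temperature.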

Experiment [17] in a line: p53 small molecule agonists, cell-based qHTS assay: qHTS cell viability counter screen (AID 1963581). Further: nearly all actives have a fitted effect of over 45% in size. In short, it runs like this:
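Following 5 h attachment, HCT-116 p53RE-bla cells took up compound for 16 h at 37 C; the reporter was read with B/G FRET substrate (2 h RT), and viability then via CellTiter-Glo ATP luminescence.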

The target in experiment [18] is KiSS-1 receptor (Homo sapiens) (UniProt Q969F8). Put plainly: Human kisspeptin (KISS1R) small molecule agonists, calcium flux assay in KISS1R-HEK293 cells (AID 1920064; active means well fitted curve in the direction sought with a large enough effect in the repeat runs; an effect the other way counts as inactive or inconclusive). An outline of the steps:
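Kinetic calcium assay, 1 s sampling over 3 min at Ex/Em 480/540, in HEK293 cells engineered with human KISS1R; compounds delivered in DMSO after 1 h dye loading.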

Experiment [19] addresses 5-hydroxytryptamine receptor 2A (Homo sapiens) (UniProt P28223). Put plainly: 5-hydroxytryptamine receptor 2A (HTR2A) small molecule agonists, cell-based qHTS assay (AID 1963587). Further: nearly all actives have a fitted effect of over 30% in size. Further: potency means the concentration at half of the fitted maximal effect. In short, it runs like this:
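CHO cells stably expressing human HTR2A, plated 18 h, loaded with calcium dye 1 h at 37 C. Agonist mode: compounds added and intracellular calcium fluorescence recorded kinetically for 2 min at 1 sec intervals.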

Values without a mark were called inactive. Results filed as inconclusive are left out. Activity calls are given as the source filed them. Unless noted, the call rests on the fitted dose curve.
On the % scale 0 is the no-effect control and ±100 the full control effect.

Chain of Beta-2 adrenergic receptor (Homo sapiens) (P07550 whole entry, looked up): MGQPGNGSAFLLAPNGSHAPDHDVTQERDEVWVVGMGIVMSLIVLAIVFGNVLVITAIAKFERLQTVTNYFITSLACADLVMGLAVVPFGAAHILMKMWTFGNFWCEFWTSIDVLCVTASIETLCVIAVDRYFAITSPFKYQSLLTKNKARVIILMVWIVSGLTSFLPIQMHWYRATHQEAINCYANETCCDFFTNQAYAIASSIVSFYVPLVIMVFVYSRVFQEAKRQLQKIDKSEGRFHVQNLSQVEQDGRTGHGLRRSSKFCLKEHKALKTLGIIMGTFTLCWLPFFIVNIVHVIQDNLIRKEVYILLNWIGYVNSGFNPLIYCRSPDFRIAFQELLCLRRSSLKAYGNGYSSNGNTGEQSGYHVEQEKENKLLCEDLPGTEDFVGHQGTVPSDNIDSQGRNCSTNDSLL
Chain of 5-hydroxytryptamine receptor 2A (Homo sapiens) (P28223 whole entry, looked up): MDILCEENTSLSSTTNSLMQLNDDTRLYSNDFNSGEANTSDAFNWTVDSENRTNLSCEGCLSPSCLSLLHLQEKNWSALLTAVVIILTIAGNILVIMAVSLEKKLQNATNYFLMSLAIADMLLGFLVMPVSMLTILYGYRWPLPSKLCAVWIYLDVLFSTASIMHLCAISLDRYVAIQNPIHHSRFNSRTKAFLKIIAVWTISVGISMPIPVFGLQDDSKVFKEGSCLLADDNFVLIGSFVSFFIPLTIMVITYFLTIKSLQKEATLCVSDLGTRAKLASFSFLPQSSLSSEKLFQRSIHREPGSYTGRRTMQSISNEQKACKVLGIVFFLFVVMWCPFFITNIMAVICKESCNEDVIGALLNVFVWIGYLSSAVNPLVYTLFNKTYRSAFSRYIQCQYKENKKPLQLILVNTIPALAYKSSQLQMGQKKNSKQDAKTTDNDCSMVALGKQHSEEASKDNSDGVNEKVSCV
Chain of Gonadotropin-releasing hormone receptor (Homo sapiens) (P30968 whole entry, looked up): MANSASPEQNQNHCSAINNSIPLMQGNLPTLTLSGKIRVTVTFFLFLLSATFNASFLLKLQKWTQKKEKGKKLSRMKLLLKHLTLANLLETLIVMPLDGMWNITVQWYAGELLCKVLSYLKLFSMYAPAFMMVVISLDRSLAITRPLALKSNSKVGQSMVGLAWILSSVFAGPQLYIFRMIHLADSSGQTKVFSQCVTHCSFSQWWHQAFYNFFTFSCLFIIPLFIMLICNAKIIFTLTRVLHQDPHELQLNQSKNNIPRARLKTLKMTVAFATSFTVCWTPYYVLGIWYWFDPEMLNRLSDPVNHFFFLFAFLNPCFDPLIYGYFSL
Chain of Muscarinic acetylcholine receptor M1 (Homo sapiens) (P11229 whole entry, looked up): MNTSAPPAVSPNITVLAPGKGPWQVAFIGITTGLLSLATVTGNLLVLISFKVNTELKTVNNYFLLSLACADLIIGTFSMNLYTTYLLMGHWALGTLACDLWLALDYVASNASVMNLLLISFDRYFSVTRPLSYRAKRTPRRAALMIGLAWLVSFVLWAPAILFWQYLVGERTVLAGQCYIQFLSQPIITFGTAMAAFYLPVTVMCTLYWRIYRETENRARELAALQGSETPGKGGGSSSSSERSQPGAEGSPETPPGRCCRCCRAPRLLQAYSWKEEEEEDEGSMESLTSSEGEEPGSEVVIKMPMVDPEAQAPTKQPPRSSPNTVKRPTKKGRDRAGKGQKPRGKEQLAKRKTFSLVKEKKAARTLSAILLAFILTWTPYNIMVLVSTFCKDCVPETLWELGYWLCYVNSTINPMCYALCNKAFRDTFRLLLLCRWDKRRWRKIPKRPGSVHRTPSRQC
Chain of KiSS-1 receptor (Homo sapiens) (Q969F8 whole entry, looked up): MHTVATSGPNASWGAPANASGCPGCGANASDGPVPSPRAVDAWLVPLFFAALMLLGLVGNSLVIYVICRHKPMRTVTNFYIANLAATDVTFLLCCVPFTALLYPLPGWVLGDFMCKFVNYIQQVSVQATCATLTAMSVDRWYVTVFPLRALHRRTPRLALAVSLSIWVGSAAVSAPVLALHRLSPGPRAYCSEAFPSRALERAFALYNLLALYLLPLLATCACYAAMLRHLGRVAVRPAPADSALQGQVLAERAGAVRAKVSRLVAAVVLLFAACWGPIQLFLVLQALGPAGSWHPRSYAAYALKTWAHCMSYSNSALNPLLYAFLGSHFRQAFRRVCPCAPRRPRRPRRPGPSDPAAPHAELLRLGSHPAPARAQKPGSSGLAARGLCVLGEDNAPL
Chain of D(2) dopamine receptor (Homo sapiens) (P14416 whole entry, looked up): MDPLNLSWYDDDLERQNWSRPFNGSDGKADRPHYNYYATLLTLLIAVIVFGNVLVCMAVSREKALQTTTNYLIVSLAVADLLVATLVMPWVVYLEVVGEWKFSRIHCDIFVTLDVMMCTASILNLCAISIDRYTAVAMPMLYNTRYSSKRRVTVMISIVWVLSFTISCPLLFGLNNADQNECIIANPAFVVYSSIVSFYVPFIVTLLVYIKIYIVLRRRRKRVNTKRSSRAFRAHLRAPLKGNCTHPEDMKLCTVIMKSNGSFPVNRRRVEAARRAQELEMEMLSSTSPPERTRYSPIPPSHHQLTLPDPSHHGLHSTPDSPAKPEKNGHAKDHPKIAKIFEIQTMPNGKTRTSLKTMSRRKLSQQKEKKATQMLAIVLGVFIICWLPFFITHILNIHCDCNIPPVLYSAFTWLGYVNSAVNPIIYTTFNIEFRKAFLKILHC

In the case of `C=CCN1CCc2nc(N)sc2CC1`, the Potency result in experiment [1], in [2], in experiment [4], in experiment [5], in experiment [6] and in experiment [7] was “inactive” in each case. Moreover, the Potency entry in [9], in experiment [10], in experiment [11], in experiment [12], in [13] and in experiment [15] was “inactive” each time. In addition, in experiment [3], the outcome was inactive. The Potency in [8] is 4100 nM (active); in [14] it was 119 nM (active).
As to `NCCCC[C@H](N[C@@H](CCc1ccccc1)C(=O)O)C(=O)N1CCC[C@H]1C(=O)O`, the Potency result in [1], in experiment [2], in experiment [4], in experiment [5], in experiment [16] and in [6] was “inactive” in each case. Besides, the Potency result in [17], in experiment [7], in experiment [11], in [12], in experiment [14] and in experiment [15] was “inactive” in each case. The outcome in experiment [3] was inactive.
As for `CCN1CCC[C@H]1CNC(=O)c1cc(S(N)(=O)=O)ccc1OC`, the Potency result in experiment [1], in experiment [5], in [16], in experiment [6], in [17] and in experiment [7] was “inactive” each time. In addition, the Potency entry in [11], in [12] and in experiment [13] was “inactive” throughout. Moreover, the result in experiment [18] and in experiment [3] was inactive.
On to `CCOC(=O)C1=C(C)NC(C)=C(C(=O)OC)C1c1cccc([N+](=O)[O-])c1` (stereo not drawn), for which the Potency entry in [1], in experiment [2], in experiment [5], in experiment [16], in experiment [6] and in [17] was “inactive” in each case. Further, the Potency entry in experiment [7], in experiment [11], in [12], in [13], in experiment [14] and in experiment [15] was “inactive” throughout. Also, the result in [18] and in experiment [3] was inactive.
Take `O=C1CC2(CCCC2)CC(=O)N1CCNCC1COc2ccccc2O1` (stereo not drawn): the Potency entry in experiment [1], in [2], in experiment [5], in experiment [16], in [6] and in [9] was “inactive” in each case. Also, the Potency entry in experiment [10] and in experiment [13] was “inactive” throughout. Also, the outcome in experiment [18] and in experiment [3] was inactive. For the same molecule, the Potency in experiment [15] was 750 nM (active).
In the case of `CCCCC/C=C/CC1CC(=O)OC1=O` (stereo not drawn), the Potency entry in [1], in experiment [2], in [5], in experiment [16], in experiment [6] and in experiment [17] was “inactive” each time. In addition, the Potency entry in [7], in experiment [8], in [19], in experiment [9], in experiment [10] and in experiment [11] was “inactive” in each case. The Potency entry in experiment [12], in experiment [13], in experiment [14] and in experiment [15] was “inactive” throughout. In addition, the result in [18] and in [3] was inactive.
On to `C#CCN[C@@H]1CCc2ccccc21`, for which the Potency entry in experiment [1], in [2], in [4], in [16], in experiment [6] and in experiment [7] was “inactive” in each case. The Potency result in [19], in experiment [9], in experiment [10], in experiment [11], in experiment [12] and in experiment [13] was “inactive” each time. The Potency result in [14] and in experiment [15] was “inactive” throughout. The result in experiment [18] and in experiment [3] was inactive.
Consider `CCC(=O)CC(C)CC` (stereo not drawn), for which the activity change, negative = cytotoxicity in experiment [1] is 1.61% [at 0.349 µM]; in [16] it was -9.86% [at 0.249 µM]. Moreover, the activity change in [2] is -1.45% [at 0.217 µM, stronger effect = higher value]. The activation in experiment [18] is -1.52% [at 0.29 µM]; in [4], -0.0354% [at 0.249 µM]; in [5], -2.6% [at 0.249 µM]; in [7], 5.1% [at 0.249 µM]; in experiment [19] it was 6.03% [at 0.292 µM]; in [10], 0.0292% [at 0.29 µM]. Moreover, the activation in [11] was 0.0521% [at 0.349 µM]. Also, the activity, negative = inhibition is 14.6% [at 0.233 µM] in [8] and -17.2% [at 0.232 µM] in experiment [9]. For the same molecule, the activity change, negative = inhibition in [12] is 1.08% [at 0.349 µM]; in experiment [13], 7.63% [at 0.349 µM]; in experiment [15] it was 8.77% [at 0.348 µM].
Take `CN1CCC[C@@H]1Cc1c[nH]c2ccc(CCS(=O)(=O)c3ccccc3)cc12`: the Potency entry in experiment [1], in experiment [2], in experiment [4], in experiment [6], in experiment [7] and in experiment [9] was “inactive” throughout. The Potency entry in [10], in [11], in experiment [12], in experiment [14] and in [15] was “inactive” each time. In addition, the outcome in experiment [18] and in experiment [3] was inactive. Also, the figures for the Potency in experiment [8] and in experiment [19] were 365 nM (active) and 107 nM (active), respectively.
